# PubChem BioAssay AID1578 (Sanford-Burnham Center for Chemical Genomics, 2009)
# Where “and” joins values, the source holds several entries; their conditions need not be identical. Identical values can stand only once. Among all 290,000 compounds or so, about 3,000 (1%) were called active. This is one part of a sample in which actives are shown more often than they occur. Cut-off read from the data, not from the text of the source: active = inhibition mostly above about 36% (no sharp cut-off); inactive = mostly below about 34%.
# Test: NOD1 signaling inhibitors, primary screen, cell-based, luminescence, uHTS (AID 1578);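 note: HEK-293T reporter cells stimulated with the NOD1 agonist gamma-tri-DAP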
# Details: NOD1-driven NF-kB luciferase reporter cells, at 4 µM, stronger effect = higher value
row,Structure (SMILES),inhibition
1,COc1ccc(C(=O)NC(=S)Nc2ccc(CN3CCOCC3)cc2)cc1,-0.3% (inactive)
2,COc1ccc(F)cc1S(=O)(=O)NCCN1CCOCC1,15.5% (inactive)
3,CCc1cc(-c2[nH]ncc2-c2ccc(OC)cc2)c(O)cc1O,12.6% (inactive)
4,O=C(C/C=N\OCc1ccc(Cl)cc1Cl)Nc1ccccc1,-17% (inactive)
5,CCOC(=O)c1ccccc1NC(=O)c1cn(-c2ccc(C)c(C)c2)c(=O)c2ccccc12,48% (inactive)
6,COC(=O)c1cccc(NC(=O)NC(=O)c2ccc(Cl)cc2)c1,11.7% (inactive)
7,COc1cc(OC)cc(C(=O)NC2CC(C)(C)NC(C)(C)C2)c1,83% (active)
8,Oc1c(Cl)cc(Cl)cc1/C=N/NC(=S)NC1CC2C=CC1C2 (stereo unspecified),26.6% (inactive)
9,Cc1ccc(Oc2cnc3ccccc3n2)cc1,18.8% (inactive)
10,Nc1nnc(SCc2nnc(-c3ccccc3)o2)s1,-21% (inactive)
11,C=CCc1cccc(/C=N/NC(=O)C(C)Nc2cccc(C)c2)c1O (stereo unspecified),53.5% (active)
12,O=C(O)c1ccc(/C=C2\CCCc3c2nc2ccccc2c3C(=O)O)cc1,-24% (inactive)
13,COc1ccccc1C1C(C#N)=C(N)N(c2cccnc2)C2=C1C(=O)CC(C)(C)C2 (stereo unspecified),-21.9% (inactive)
14,CCN(CC)C1CCN(C(=O)CCn2nnnc2CN2CCOCC2)C1 (stereo unspecified),-54.3% (inactive)
15,CCN1C(=O)c2cccc3c(S(=O)(=O)NCc4ccco4)ccc1c23,-23% (inactive)
16,COc1ccc(CN2CCN(C(=O)CCC(=O)Nc3nnc(C4CCCCC4)s3)CC2)cc1F,26.9% (inactive)
17,O=C(Cc1ccccc1)c1ccc2c(c1)OCCO2,-43.1% (inactive)
18,O=C1NCCc2c1[nH]c1ccccc21,10.2% (inactive) and -8.1% (inactive)
19,O=S(=O)(NC1CCCC1)c1cccc(-c2nnc(-c3ccccc3)o2)c1,-5.3% (inactive)
20,CC(=O)C1=C(c2ccc(Br)cc2)C(=O)c2ccccc2C1=O,98.1% (active)
21,CN(c1ccc2nc3ccccc3c(=O)n2n1)C1CCCCC1,92.5% (active)
22,CN1C(=O)SC(Nc2cccc3ccccc23)C1=O (stereo unspecified),-30.3% (inactive)
23,COC(=O)c1nc(NC(=O)c2cc(OC)c(OC)c(OC)c2)n[nH]1,15.5% (inactive)
24,CCc1c(C)nc(SCC(=O)N2CCCCC2CC)[nH]c1=O (stereo unspecified),-11.1% (inactive)

row,Structure (SMILES),inhibition
1,CCOc1ccc(CC(=O)NNC(=S)Nc2ccc(OC)c(OC)c2)cc1,-36.4% (inactive)
2,COc1ccc(OCC(=O)N/N=c2\oc3c(OC)cccc3cc2C(N)=O)cc1,-30.3% (inactive)
3,Cc1cccc(N/C(=N/S(=O)(=O)c2ccccc2)c2ccccc2)n1,-38% (inactive)
4,CN1CCN(CC2(O)CCN(S(=O)(=O)c3ccc(Cl)cc3)CC2)CC1,-21.7% (inactive)
5,O=C(Nc1ccc(OC(F)(F)F)cc1)Nc1cccc([N+](=O)[O-])c1,75.1% (active)
6,CC(=O)c1c(C)nn(CC(O)COc2ccc3ccccc3c2)c1C (stereo unspecified),-16.4% (inactive)
7,Cc1ccc(-c2nc3ccc(Cl)cc3c(=O)n2O)cc1,1.3% (inactive)
8,COCCN1C(=O)C(CC(=O)Nc2ccc(C(C)=O)cc2)SC1=Nc1ccccc1 (stereo unspecified),4.5% (inactive)
9,COc1ccc2c(c1)sc1nc(=O)ccn12,-3.3% (inactive)
10,Cc1cccc2c1CC(C)(C)N=C2C1=C(O)CCCC1=O,-19.9% (inactive)
11,CCCN(CC(=O)Nc1ccc(C(N)=O)cc1)CC(=O)Nc1ccc(F)c(F)c1F,38.1% (active)
12,Nc1ccc(S(=O)(=O)c2ccc(Cl)cc2)cc1,4% (inactive)
13,Cc1ccc(CNC(=O)CCSCc2ccccc2C)cc1,-14.9% (inactive)
14,CCS(=O)(=O)CCSc1nc2ccccc2s1,-2.7% (inactive)
15,CN1CCN(c2nc3ccccc3nc2C(C#N)S(=O)(=O)c2ccccc2)CC1 (stereo unspecified),-5.2% (inactive)
16,Cc1ccc(NS(=O)(=O)c2ccc(-c3cnc(C4CC4)o3)cc2)cc1,37.3% (inactive)
17,O=C(Cc1cccc2ccccc12)N/N=C/c1ccc(Sc2cccc3cccnc23)o1,61.9% (inactive)
18,Cc1ccc(C(=O)CSc2nnc(-c3ccccc3N)n2C)cc1,101% (active)
19,O=C(CCCn1cc([N+](=O)[O-])cn1)Nc1cccnc1,-11.6% (inactive)
20,CCSC1=C(C#N)C(c2ccccc2Cl)C(C(=O)c2cccs2)C(O)(C(F)(F)F)N1 (stereo unspecified),64.5% (active)
21,Cc1c(-c2ccccn2)c(=O)[nH]n1-c1ccc(F)cc1,-25.2% (inactive)
22,COc1cc(O)cc2cc3c(c(O)c12)C(=O)CC(C)(O)O3 (stereo unspecified),51.8% (active)
23,CN1CCN(NC(=O)C23CC4CC(CC(C4)C2)C3)CC1,-2.4% (inactive)
24,O=C(CCc1nnc(CCC2CCCCC2)o1)NCCc1ccccn1,-21.2% (inactive)

row,Structure (SMILES),inhibition
1,CCCCCCc1cc2cc(S(=O)(=O)c3ccc(C)cc3)c(=O)oc2cc1O,-36.3% (inactive)
2,O=C(c1ccc2c3c(cccc13)CC2)C1CCCN(C(=O)c2ccc[n+]([O-])c2)C1 (stereo unspecified),10.8% (inactive)
3,O=C(CNC(=O)c1ccc2c(c1)OCO2)N/N=C/c1cccc([N+](=O)[O-])c1,-59.4% (inactive)
4,Cc1ccc(C)c(N2CCN(C(=O)CCNC(=O)Cn3ccc4ccccc4c3=O)CC2)c1,33% (inactive)
5,COCc1cc(C)nc(SCc2ccc([N+](=O)[O-])cc2)c1C#N,9.9% (inactive)
6,CN(C)CCCn1c(N)c(C#N)c2nc3ccccc3nc21,5.6% (inactive)
7,O=C(NCc1ccccc1OC(F)(F)F)C1CCC(=O)N(Cc2ccccn2)C1 (stereo unspecified),-8% (inactive)
8,COc1ccc(C(=O)N/C(=C/c2cccs2)c2nc3ccccc3[nH]2)cc1OC,-5.7% (inactive)
9,CC(C)Cc1ccc(CN2CCC(n3nccc3NC(=O)C3CCCC3)CC2)cc1,-7.7% (inactive)
10,N#CC1(c2ccccc2)CCCN1C(=O)c1ccco1 (stereo unspecified),7.3% (inactive)
11,Cc1noc(NC(=O)c2ccc(Cl)c(Cl)c2)c1Cl,67.6% (active)
12,Cc1ccc(C)c(NC(=O)CN(C)C(=O)CSC(C)C(=O)Nc2cc(C)on2)c1 (stereo unspecified),-0.8% (inactive)
13,CCOc1ccc(Nc2ccnc3cc(Cl)ccc23)cc1,5.9% (inactive)
14,NC(=O)C1CCN(Cc2ccc(OCc3ccccc3)cc2)CC1,-29.8% (inactive)
15,O=C(CN1C(=O)/C(=C/c2ccccc2F)Sc2ccccc21)NCc1cccnc1,59.2% (active)
16,Cc1cc(-c2ccc(C)c(S(=O)(=O)N3CC(=O)Nc4ccccc43)c2)on1,-2.5% (inactive)
17,Nc1ccc(S(=O)(=O)Nc2nccc(/C=C/c3ccc(Cl)cc3)n2)cc1,22.2% (inactive)
18,Cc1ccc(CSC2=NCCN2C(=O)C(C)Oc2ccccc2)cc1 (stereo unspecified),-38.3% (inactive)
19,O=C(N/N=C/c1ccc(-c2ccccc2)o1)c1ccccc1O,-1.6% (inactive)
20,COc1cc(/C=C2\CCOC2=O)cc(OC)c1OC,-9.9% (inactive)
21,CCOC(=O)C(=Cc1cc(=O)c(OC)co1)C(=O)OCC,-12.3% (inactive)
22,COc1ccc(NC(=O)CN(C)C(=O)c2ccc(-c3cccc(C(F)(F)F)c3)o2)cc1,-14.7% (inactive)
23,CCCSc1nnc(NC(=O)c2nc(SC)ncc2Cl)s1,-10.4% (inactive)
24,CC(C)c1ccc(/C=N/Nc2ccc(C(=O)O)cc2)cc1,64.4% (active)

row,Structure (SMILES),inhibition
1,Cc1c(CCO)c(=O)n2c([nH]c3ccccc32)c1C#N,1.6% (inactive)
2,COc1ccc(NC(=O)CCC(=O)N/N=C/c2cn(C)nc2C)cc1,10.7% (inactive)
3,Cc1nn(CCc2nn[nH]n2)c2nc(C(F)(F)F)cc(C(F)(F)F)c12,-7.9% (inactive)
4,CC(=O)c1cc2c(cc1NC(=O)CN1CCCCCCC1)OCO2,-24.2% (inactive)
5,CCOC(=O)C(=Cc1cn(C)c2ccc(S(=O)(=O)N(C)C)cc12)C(=O)OCC,29.1% (inactive)
6,Brc1ccc(CSc2ncn[nH]2)cc1,19% (inactive)
7,CCOc1ccc(S(=O)(=O)NCCSCc2ccco2)cc1,3.8% (inactive)
8,COc1ccc(NC(=O)C(Cl)=C(Cl)Cl)cn1,30.7% (inactive)
9,Fc1ccc2nc(Nc3nc4c(F)cc(F)cc4s3)sc2c1,2.7% (inactive)
10,Cc1cc(C(=O)NC2CCCCC2C)c2ccccc2n1 (stereo unspecified),1.8% (inactive)
11,O=C(Nc1cccc(Cl)c1)c1cc(N=Nc2ccc([N+](=O)[O-])cc2Cl)ccc1O,95.3% (active)
12,Cc1ccccc1C(CC(=O)c1cccs1)C(C#N)C#N (stereo unspecified),85.2% (active)
13,Cc1cc(NC(=O)CC(F)(F)F)n(-c2ccccc2)n1,-13.5% (inactive)
14,CCn1cc(CN2CCc3c([nH]c4ccccc34)C2c2ccc(F)c(OC)c2)c(C)n1 (stereo unspecified),-23.6% (inactive)
15,O=C(N/C(=C\c1cccs1)C(=O)N1CCOCC1)c1ccco1,-12.2% (inactive)
16,COc1cc(OC)c(OC)cc1/C=C1\CCC(C2CCCC2)C1=O (stereo unspecified),-28.9% (inactive)
17,O=C(c1cc(-c2ccc(F)cc2)on1)N1CCCCCC1,-53.7% (inactive)
18,CCOc1ccc2noc3c2c1C(=O)c1ccccc1-3,-12.5% (inactive)
19,CCN(CC)C(=O)CSc1nnc([C@H](Cc2c[nH]c3ccccc23)NC(=O)OC(C)(C)C)o1,-14.8% (inactive)
20,O=C(/C=C/c1cccnc1)/C=C/c1cccnc1,49.7% (active)
21,Cc1cc(=O)oc2c(C)c(OCC(=O)NCCCn3ccnc3)ccc12,1.8% (inactive)
22,Cc1cccc(-n2ncc3c(N(C)C4CCCCC4)ncnc32)c1,27.6% (inactive)
23,C/C(=N\Nc1ncc(Cl)cc1Cl)c1ccc(C#N)cc1,-40.4% (inactive)
24,CC1CCC(C(=O)NC(C(=O)N2CCN(c3ccccn3)CC2)C(C)C)CC1 (stereo unspecified),68% (active)
